The values that follow come from PubChem BioAssay (NCI).

Test in all cases: NCI-60 one-dose screen, 48 h (100 = growth as untreated, 0 = no growth, -100 = all killed)
In test [1] the test system is HCT-15 colon. To be noted: 10 µM.
The subject of test [2] is HT29 colon. As to conditions: 10 µM.
Test [3] concerns SNB-19 CNS. As to conditions: 10 µM.
For test [4], the system named is U251 CNS. To be noted: 10 µM.
The subject of test [5] is PC-3 prostate. As to conditions: 10 µM.
The test system of test [6] is SK-MEL-5 melanoma. To be noted: 10 µM.
For test [7], the system named is UACC-62 melanoma. To be noted: 10 µM unless noted.
In test [8] the test system is LOX IMVI melanoma. As to conditions: 10 µM.
Test [9] deals with SK-MEL-2 melanoma. As to conditions: 10 µM.
Test [10] has as its system EKVX NSCLC. To be noted: 10 µM.
Test [11] deals with SN12C renal. As to conditions: 10 µM.
Test [12] has as its system UO-31 renal. To be noted: 10 µM.
Test [13] concerns TK-10 renal. To be noted: 10 µM unless noted.
The subject of test [14] is ACHN renal. As to conditions: 10 µM.
Test [15] deals with CAKI-1 renal. To be noted: 10 µM.
Test [16] concerns A498 renal. As to conditions: 10 µM.
Test [17] has as its system CCRF-CEM leukemia. To be noted: 10 µM.
Test [18] has as its system MOLT-4 leukemia. To be noted: 10 µM.
Test [19] concerns SK-MEL-28 melanoma. As to conditions: 10 µM.

About 83,000 compounds went through this panel and 20% of them were active in at least one assay; those are over-represented in the sample as a whole.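 Activity criterion: percent growth below 10, measured after cells in 96-well plates were exposed to a single compound concentration for 48 hours.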 A number with no mark means an inactive call. The source made the active and inactive calls.

With `O=C(c1ccccc1)C1CCC1`, the growth in test [1] was 99.7%; in test [2], 85.4%; in test [3], 103%; in test [4] it was 76.1%; in test [5], 90.4%; in [6] it was 107%. In addition, the growth in [7] is 94%; in test [8], 106%; in test [9], 96.7%; in test [10], 105%; in test [11], 89.2%; in test [12] it was 76.1%. The growth is 93.4% in test [13]; 106% in test [14]; 98.5% in test [15]; 103% in [16]; 88.6% in test [17]; 91.3% in [18].

`NC(=S)CN1CCOCC1`: the growth was 107% in test [1]; 100% in [2]; 104% in [3]; 102% in test [4]; 91.9% in test [5]; 106% in test [6]. For the same compound, the growth in test [7] was 99%; in test [8], 104%; in test [19] it was 106%; in [10], 112%; in test [11], 103%; in test [12], 88%. Moreover, the growth is 99.3% in test [13]; 103% in [14]; 95.6% in [15]; 89.9% in [16]; -25.8% (active) in test [17]; 32.3% in [18].

`O=C(CCl)N1CCN(C/C=C/c2ccccc2)CC1`: the growth in test [1] was 86.3%; in test [2], 79.2%; in test [3] it was 95.2%; in [4] it was 90.7%; in [5], 89%; in test [6] it was 86.6%. Moreover, the growth was 76.6% in test [7]; 2.58% (active) in test [8]; 94.4% in [19]; 64.6% in test [11]; 93.1% in test [12]; 85.6% in test [13]. Also, the growth in test [14] is 95.8%; in test [15], 99.3%; in test [16], 94%; in test [17] it was 21.7%; in test [18], 71.4%.

In the case of `CCOC(=O)C1OC1c1ccccc1` (configuration not stated), the growth in [1] is 103%; in test [2], 112%; in [3], 103%; in test [4] it was 98.7%; in test [5] it was 98.8%; in test [6], 99.6%. Besides, the growth in [7] is 101%; in [19], 110%; in [9], 114%; in test [10] it was 98.4%; in test [11], 105%; in test [12], 89.2%. Besides, the growth in test [13] was 103%; in test [14], 104%; in test [15], 98.6%; in test [16] it was 96.8%; in [17], 109%; in test [18], 107%.

Take `NC(=O)N/N=C\c1ccco1`: the growth in [1] was 107%; in [2] it was 103%; in test [3], 102%; in test [4], 101%; in [5], 104%; in test [6], 107%. Further, the growth in [7] was 103%; in test [8], 102%; in test [19], 116%; in [10], 119%; in test [11], 98.4%; in test [12] it was 94.7%. Besides, the growth is 100% in [13]; 111% in [14]; 108% in [15]; 117% in test [16]; 102% in test [17]; 101% in test [18].

For the compound `COc1cc2c3c(n(C)c(=O)c2cc1OC)-c1cc2c(cc1C3=O)OCO2`, the growth is 81% in test [1]; 47.4% in test [2]; 54.6% in test [3]; 36% in test [4]; 46.8% in test [5]; 63.6% in test [6]. The growth is 40.1% in test [7]; 39.9% in [8]; 113% in [9]; 94.2% in test [10]; 87% in [11]; 32.6% in test [12]. The growth is 101% in [13]; 26.6% in test [14]; 24.3% in test [15]; 75.5% in [16]; 29.5% in test [17]; 18.3% in test [18].

With `COC(=O)CCCCC1=CCC2C(=O)C=C(O)C2C1` (configuration not stated), the growth in [1] was 96.3%; in [2], 104%; in test [3] it was 104%; in test [5], 92.5%; in [6], 102%; in [7], 103%. For the same compound, the growth in test [8] was 97.5%; in test [19] it was 100%; in [11] it was 102%; in test [12], 89.9%; in [13] it was 96.4%; in test [14], 98.9%. The growth in [18] was 82.7%.

In the case of `CC(=O)C1CCCCC1`, the growth was 95% in test [1]; 104% in test [2]; 100% in test [3]; 96.8% in test [5]; 99.9% in test [6]; 103% in test [7]. Besides, the growth in [8] is 99.9%; in [19], 102%; in test [9], 106%; in test [11], 97.5%; in [12], 92.8%; in [13], 99.5%. Besides, the growth was 97.3% in test [14], 90.8% in test [15] and 99.1% in test [16].

As for `O=C1Cc2ccccc2C(=O)O1`, the growth in test [1] is 110%; in [2], 109%; in [3] it was 103%; in [4], 104%; in test [6], 105%; in [7], 106%. Also, the growth in test [8] is 102%; in test [19] it was 106%; in test [9], 103%; in test [10] it was 107%; in test [11], 101%; in test [13], 110%. Moreover, the growth in [14] is 111%; in [15], 99.9%; in test [16], 123%; in test [17], 85.8%; in test [18] it was 85.4%.
